The OligoGym collection
Further: reference of the scale not given here.

These sequences were tested against C2orf57 (assay: pooled miR-30 sensor sort-seq; sequence = guide strand). Conditions: shRNA.
Work on TTGTCTTTGTCTCCAGATGTTG yielded a sensor-assay potency score (higher = more potent) of -1.39. ATTTGTGACATCTTGTCTTTAC gave a sensor-assay potency score (higher = more potent) of -1.19. TGACATCTTGTCTTTACCCAGG showed a sensor-assay potency score (higher = more potent) of -0.635. Sequence TGTCCTTGCGTCTTGAACCTGC has a sensor-assay potency score (higher = more potent) of 0.175.

The sequences below were run against C2orf70 in the same assay as above. Conditions: shRNA.
TGTCTTGATAGTACTTCCGATG gave a sensor-assay potency score (higher = more potent) of -1.09. In the case of TAAAAGGTGCCACTTCTTCTTT, the sensor-assay potency score (higher = more potent) is reported as -0.951. For TACTTGAGGGTGGTGGTGCCGT, the sensor-assay potency score (higher = more potent) was -0.758. In the case of TAGGTCTTCAGGTTCTCGGGGG, the sensor-assay potency score (higher = more potent) is reported as 0.319. Work on TTGTCTTGATAGTACTTCCGAT yielded a sensor-assay potency score (higher = more potent) of -0.575. TAGTCTTAAAAGGTGCCACTTC was tested, and the sensor-assay potency score (higher = more potent) was -0.307. For TTGAACTCGGTCAGTAGGGTGC, the sensor-assay potency score (higher = more potent) was -0.0549. Work on TTCGTAAGCTCTGTGGAGCGAT yielded a sensor-assay potency score (higher = more potent) of -0.412. TTGATAGTACTTCCGATGCTGC showed a sensor-assay potency score (higher = more potent) of -0.858. TAGAAATTCGTAAGCTCTGTGG was tested, and the sensor-assay potency score (higher = more potent) was -0.326. Sequence TTGGTGGAGAAGATGGTGGGGA has a sensor-assay potency score (higher = more potent) of 0.218. For TAGCAGTCTCTCTTTTTCCGCT, the sensor-assay potency score (higher = more potent) was -0.538.

What follows are sequences tested against C2orf76 in the same assay as above. Conditions: shRNA.
Sequence TTTGTAGTTCTTATAATCTTCT has a sensor-assay potency score (higher = more potent) of -0.217. For TATAATTTCTGAATGGTGGTGG, the sensor-assay potency score (higher = more potent) was 1.01. Sequence TTTGTCTTTGATTTATGTGCTT has a sensor-assay potency score (higher = more potent) of -0.117. Sequence TTTCAGAGTGCTGTCTTCTTTC has a sensor-assay potency score (higher = more potent) of 0.204. With TCTTCTTTCAGCAGGAGTCTTT the sensor-assay potency score (higher = more potent) was -0.508. TTCGTCATCTTCCAAACTCAAC gave a sensor-assay potency score (higher = more potent) of -1.74. In the case of TTTCACTGGCGATTCCAGCTGC, the sensor-assay potency score (higher = more potent) is reported as 0.205. For TTGTCTTTGATTTATGTGCTTG, the sensor-assay potency score (higher = more potent) was -0.405. For TATCTTGCTTTAGAAATACGAT, the sensor-assay potency score (higher = more potent) was -1.11. TGTAGTTCTTATAATCTTCTTC was tested, and the sensor-assay potency score (higher = more potent) was 0.298. TAAAGGGATATCTTGCTTTAGA gave a sensor-assay potency score (higher = more potent) of -0.915.

These sequences were tested against C2orf79 in the same assay as above. Conditions: shRNA.
For TTGTGATAGATCCTTTCGTAAC, the sensor-assay potency score (higher = more potent) was -1.71. Work on TAACACCAAGTATTGTACCAGG yielded a sensor-assay potency score (higher = more potent) of -0.742. TCTTCTGTTGCAGGGTCTCGGC showed a sensor-assay potency score (higher = more potent) of -1.21. With TTTAGGGTGGTCTCATCTGGGG the sensor-assay potency score (higher = more potent) was -0.919. TTCTGTTGCAGGGTCTCGGCCA showed a sensor-assay potency score (higher = more potent) of -0.447. TTGCTCAAGCCACAGCATGTGG showed a sensor-assay potency score (higher = more potent) of -1.1. In the case of TAGATCCTTTCGTAACACCAAG, the sensor-assay potency score (higher = more potent) is reported as -1.46. TATTGTACCAGGACCTGCGGCT gave a sensor-assay potency score (higher = more potent) of -0.203. TTAGGGTGGTCTCATCTGGGGC was tested, and the sensor-assay potency score (higher = more potent) was -1.64. TTTCGTAACACCAAGTATTGTA was tested, and the sensor-assay potency score (higher = more potent) was 0.279. TACAAGTGGCGATATTCTCTGG showed a sensor-assay potency score (higher = more potent) of -0.432. Work on TTCGTAACACCAAGTATTGTAC yielded a sensor-assay potency score (higher = more potent) of -0.56.
